The source of these data is ChEMBL document CHEMBL2218924, “A broad activity screen in support of a chemogenomic map for kinase signalling research and drug discovery” (Biochem J, 2013).

Sequence of Rho-associated protein kinase 1 (Homo sapiens) (Q13464 2-1354 limits assumed): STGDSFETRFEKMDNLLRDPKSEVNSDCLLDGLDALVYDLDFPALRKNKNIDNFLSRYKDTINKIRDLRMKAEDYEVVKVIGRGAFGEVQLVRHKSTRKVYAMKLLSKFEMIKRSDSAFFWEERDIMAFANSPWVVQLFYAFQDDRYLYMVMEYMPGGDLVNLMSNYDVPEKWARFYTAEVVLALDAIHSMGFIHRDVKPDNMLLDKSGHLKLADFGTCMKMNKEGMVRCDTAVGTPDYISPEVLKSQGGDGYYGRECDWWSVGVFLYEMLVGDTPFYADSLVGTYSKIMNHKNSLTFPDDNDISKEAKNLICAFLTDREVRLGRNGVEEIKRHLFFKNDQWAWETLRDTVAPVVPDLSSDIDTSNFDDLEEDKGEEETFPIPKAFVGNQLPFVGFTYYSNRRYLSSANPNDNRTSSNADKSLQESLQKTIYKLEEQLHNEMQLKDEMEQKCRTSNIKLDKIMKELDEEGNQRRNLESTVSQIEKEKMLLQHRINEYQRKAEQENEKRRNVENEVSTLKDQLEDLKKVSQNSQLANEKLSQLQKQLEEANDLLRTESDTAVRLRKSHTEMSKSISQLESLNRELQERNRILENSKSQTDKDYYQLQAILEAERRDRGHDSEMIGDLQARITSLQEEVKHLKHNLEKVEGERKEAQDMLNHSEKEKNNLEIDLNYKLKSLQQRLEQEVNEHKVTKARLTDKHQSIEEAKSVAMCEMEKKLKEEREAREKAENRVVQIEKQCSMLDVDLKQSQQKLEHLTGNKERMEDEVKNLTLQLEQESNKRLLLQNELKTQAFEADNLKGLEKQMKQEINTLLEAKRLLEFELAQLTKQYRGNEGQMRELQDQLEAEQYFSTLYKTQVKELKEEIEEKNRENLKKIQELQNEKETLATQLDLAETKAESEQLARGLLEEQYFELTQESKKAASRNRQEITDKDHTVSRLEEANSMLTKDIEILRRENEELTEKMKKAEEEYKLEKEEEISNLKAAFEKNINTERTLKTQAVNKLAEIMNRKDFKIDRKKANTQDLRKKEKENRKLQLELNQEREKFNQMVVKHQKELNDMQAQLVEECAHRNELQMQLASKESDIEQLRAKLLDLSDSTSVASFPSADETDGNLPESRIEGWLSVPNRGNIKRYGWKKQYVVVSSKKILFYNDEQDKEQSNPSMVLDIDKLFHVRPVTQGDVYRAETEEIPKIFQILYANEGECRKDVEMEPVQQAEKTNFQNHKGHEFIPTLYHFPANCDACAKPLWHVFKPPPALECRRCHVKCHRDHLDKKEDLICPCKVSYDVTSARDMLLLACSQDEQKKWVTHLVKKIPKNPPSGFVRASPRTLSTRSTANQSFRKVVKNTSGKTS

One assay deals with Receptor-interacting serine/threonine-protein kinase 2 (Homo sapiens) (UniProt O43353). The note with it: at 10 µM.
Sequence of Receptor-interacting serine/threonine-protein kinase 2 (Homo sapiens) (O43353 whole entry): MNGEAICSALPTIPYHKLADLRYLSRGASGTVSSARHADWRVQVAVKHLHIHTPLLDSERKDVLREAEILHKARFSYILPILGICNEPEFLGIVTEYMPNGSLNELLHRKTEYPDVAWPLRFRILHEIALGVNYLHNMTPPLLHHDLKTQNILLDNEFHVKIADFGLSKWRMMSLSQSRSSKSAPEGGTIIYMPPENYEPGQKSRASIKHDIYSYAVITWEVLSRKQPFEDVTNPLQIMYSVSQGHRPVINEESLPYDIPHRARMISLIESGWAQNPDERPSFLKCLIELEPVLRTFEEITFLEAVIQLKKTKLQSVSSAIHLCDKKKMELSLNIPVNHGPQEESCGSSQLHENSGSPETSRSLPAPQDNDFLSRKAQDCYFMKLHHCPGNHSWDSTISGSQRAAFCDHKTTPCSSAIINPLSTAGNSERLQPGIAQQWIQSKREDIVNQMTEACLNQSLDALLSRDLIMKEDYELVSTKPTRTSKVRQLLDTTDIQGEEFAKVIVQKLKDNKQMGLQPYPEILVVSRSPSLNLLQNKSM
Consider `O=c1cc(N2CCOCC2)oc2c(-c3ccccc3)cccc12`, for which the residual activity amounted to 74%.
Still for that read-out and setting: the value for `O=C1NC(=O)C(c2cn(CCCn3ccnc3)c3ccccc23)=C1Nc1ccccc1` was 77%; that for `O=c1c(-c2ccc(F)cc2)c(-c2ccncc2)[nH]n1-c1ccc(Cl)cc1` was 19%; that for `CCN(CC)CCNC(=O)c1c(C)[nH]c(/C=C2\C(=O)Nc3ccc(Cl)cc32)c1C` was 27%.
On the same count and under the same terms, the value for `O=C1NC(=O)C(c2c[nH]c3ccccc23)=C1c1c[nH]c2ccccc12` was 74%; that for `Oc1cccc(-c2nc(N3CCOCC3)c3oc4ncccc4c3n2)c1` was 86%; that for `CCCCc1c(-c2ccc(OC)cc2)[nH]c2nccnc12` was 82%.
For `NC(=O)c1ccc(-c2nc(-c3ccc4c(c3)OCCO4)c(-c3ccccn3)[nH]2)cc1`, the residual activity was 18%.
The same measure, in the same setting: the value for `O=C1Nc2ccccc2/C1=C\c1c(Cl)[nH]c2ccccc12` was 60%.
Same read-out and setting: the same measure for `COc1ccc2c(c1)c(C1=C(c3c[nH]c4ccccc34)C(=O)NC1=O)cn2CCCN(C)C`: 64%; for `COc1ccc(CNC(=O)Nc2ncc([N+](=O)[O-])s2)cc1`: 81%; for `COc1cc2c(cc1OC)-c1n[nH]c(Nc3cccc(F)c3)c1C2`: 17%.
Same read-out and setting: the same measure for `c1ccc(-c2cnc(Nc3ccc(OCCN4CCCC4)cc3)s2)cc1`: 17%; for `Nc1nc(Nc2ccc(S(N)(=O)=O)cc2)nn1C(=O)c1c(F)cccc1F`: 41%; for `CCN1/C(=C/C(C)=O)Sc2ccc(OC)cc21`: 60%.
`Nc1nccc(-c2c(-c3ccc(F)cc3)ncn2C2CCNCC2)n1`: the residual activity came to 16%.
Same read-out and setting: the value for `O=C(Nc1ccc(Cl)cc1)c1ccccc1NCc1ccncc1` was 78%; that for `O=C1NC(=O)C(c2cn(CCCO)c3ncccc23)=C1c1cnccn1` was 87%.
On the same count and under the same terms, the same measure for `O=C(c1cc2cc(O)ccc2[nH]1)c1cc2cc(O)ccc2[nH]1`: 6%.

Another assay concerns the target Rho-associated protein kinase 1 (Homo sapiens) (UniProt Q13464). The note with it: at 1 µM.
On to `O=C1NC(=O)C(c2cn(CCCn3ccnc3)c3ccccc23)=C1Nc1ccccc1`, for which the residual activity is 120%.
Same read-out and setting: the same measure for `O=c1c(-c2ccc(F)cc2)c(-c2ccncc2)[nH]n1-c1ccc(Cl)cc1`: 122%; for `COc1ccc(COc2ccc(Cc3cnc(N)nc3N)cc2OC)cc1`: 112%.
As for `Oc1cccc(-c2nc(N3CCOCC3)c3oc4ncccc4c3n2)c1`, the residual activity came out at 123%.
The same measure, in the same setting: the value for `CCCCc1c(-c2ccc(OC)cc2)[nH]c2nccnc12` was 117%.
Still for that read-out and setting: the same measure for `Cn1c2ccccc2c2c3c(c4c5ccccc5n(CCC#N)c4c21)CNC3=O`: 98%.
Turning to `NC(=O)c1ccc(-c2nc(-c3ccc4c(c3)OCCO4)c(-c3ccccn3)[nH]2)cc1`, the residual activity was determined as 118%.
On the same count and under the same terms, the value for `O=C1Nc2ccccc2/C1=C\c1c(Cl)[nH]c2ccccc12` was 121%; that for `CN(C)S(=O)(=O)c1ccc2c(c1)/C(=C/c1cc3c([nH]1)CCCC3)C(=O)N2` was 132%.
Regarding `COc1ccc2c(c1)c(C1=C(c3c[nH]c4ccccc34)C(=O)NC1=O)cn2CCCN(C)C`, the residual activity worked out at 105%.
The same measure, in the same setting: the value for `Nc1nc(Nc2ccc(S(N)(=O)=O)cc2)nn1C(=O)c1c(F)cccc1F` was 65%; that for `Nc1nccc(-c2c(-c3ccc(F)cc3)ncn2C2CCNCC2)n1` was 128%; that for `NCCNc1ncc(C(N)=O)c(Nc2cccc(C(F)(F)F)c2)n1` was 104%.
With `O=C(Nc1nc2ccccc2n1CCN1CCOCC1)c1cccc([N+](=O)[O-])c1`, the residual activity worked out at 109%.

What is called residual activity is the signal under treatment as a percentage of the control signal.
